Bioassay records: PubChem, National Center for Advancing Translational Sciences (NCATS)
Compounds with a hit are over-represented: about 3.4% of the library has one in this group of screens.
JMJD2E inh: inhibitors of human JMJD2E histone demethylase; 1.6% of 230,000 active; JMJD2E catalytic domain, FDH-coupled NADH fluorescence (FDH is formaldehyde dehydrogenase); B2RXH2; AID 2147; Potency, µM (series often up to 57.1 µM), hits mostly inhibitors; active = well fitted inhibition curve with a large enough effect, not every such curve was filed as active; inconclusive = small, poorly fitted or top-dose-only effect, or another doubt; inactive = no such curve, though single readings can be large or run the other way; note: nearly all actives have a fitted effect of over 50% in size
Target sequence (B2RXH2 1-337 limits assumed): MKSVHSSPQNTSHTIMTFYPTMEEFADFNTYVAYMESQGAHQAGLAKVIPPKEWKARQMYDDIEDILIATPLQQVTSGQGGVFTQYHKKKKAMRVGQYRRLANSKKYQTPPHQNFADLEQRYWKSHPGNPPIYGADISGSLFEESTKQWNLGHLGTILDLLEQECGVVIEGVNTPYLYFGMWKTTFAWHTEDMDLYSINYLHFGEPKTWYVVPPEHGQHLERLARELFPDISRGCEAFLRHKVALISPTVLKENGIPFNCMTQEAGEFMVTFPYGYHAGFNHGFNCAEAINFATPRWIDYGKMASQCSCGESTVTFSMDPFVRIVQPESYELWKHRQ
RGS12 GoLoco inh: blocks human Gai1 binding to RGS12 GoLoco peptide, red readout. P63096. Gai1:RGS12 GoLoco peptide FP, rhodamine, 10 min. Potency, µM (doses to about 61.6 µM), most hits filed as inhibitors. 0.44% of 230,000 active. AID 880; active = well fitted inhibition curve with a large enough effect, not every such curve was filed as active; inactive = no such curve, though single readings can be large or run the other way; note: nearly all actives have a fitted effect of over 30% in size
Target sequence (P63096 whole entry, looked up): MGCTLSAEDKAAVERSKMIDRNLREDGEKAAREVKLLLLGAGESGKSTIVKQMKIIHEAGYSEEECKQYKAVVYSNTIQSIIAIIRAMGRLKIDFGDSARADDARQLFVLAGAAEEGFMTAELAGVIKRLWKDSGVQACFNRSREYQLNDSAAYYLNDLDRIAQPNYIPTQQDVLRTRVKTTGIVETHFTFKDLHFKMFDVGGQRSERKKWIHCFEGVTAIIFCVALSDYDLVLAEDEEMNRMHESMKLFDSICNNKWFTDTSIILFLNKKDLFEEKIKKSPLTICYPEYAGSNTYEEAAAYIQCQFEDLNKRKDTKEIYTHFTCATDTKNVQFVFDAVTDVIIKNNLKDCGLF
Tau fluor cs: counter-screen for tau fibril formation inhibitors. tau K18 P301L Alexa594 fluorescence, heparin fibrillization. Potency, µM (titrated, usually from 57.7 µM). 0.93% of 280,000 active; note: nearly all actives have a fitted effect of over 55% in size
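Human tau K18 P301L (15 uM unlabeled, 0.24 uM Alexa 594-labeled) in 100 mM sodium acetate pH 7 with 20 uM heparin, 6 hr at 37 C. ThT 30 uM added, 1 hr ambient; Alexa 594 FP and total fluorescence read at 555/632 nm.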
Tau FP inhib: inhibitors of human tau fibril formation; P10636; K18 P301L tau heparin fibrillization, Alexa594 FP, 6 h; Potency, µM (top dose mostly 57.7 µM), usual class: inhibitors; 0.39% of 280,000 active; AID 1468; note: nearly all actives have a fitted effect of over 55% in size
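Steps: dispense K18 P301L tau (15 uM plus 0.24 uM Alexa 594 tracer, final) in pH 7 sodium acetate; add compound; add heparin (20 uM final); incubate 6 hr, 37 C; add ThT (30 uM final); after 1 hr ambient, read FP.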
Tau fibril ThT: blocks human tau fibril formation measured by thioflavin T. recombinant tau K18 P301L, heparin-induced fibrillization, ThT fluorescence. Potency, µM (highest dose often 57.4 µM), usual class: inhibitors. 2.1% of 270,000 active. AID 1460; note: nearly all actives have a fitted effect of over 55% in size
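ThT emission at 510 nm, taken 1 hr after adding 30 uM dye, quantifies aggregates formed when 20 uM heparin acts on human tau K18 P301L for 6 hr at 37 C.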
A number is an active result; – = inactive; ? = inconclusive; · = not tested or not shown; [ ] = dose if it differs, or a comment. Unless noted, calls come from the whole dose curve; as a rule, active = well fitted curve in the direction sought with a large enough effect; inconclusive = small, poorly fitted or top-dose-only effect, or another doubt; inactive = no such curve, though single readings can be large; an effect the other way counts as inactive or inconclusive.

SMILES	JMJD2E inh	RGS12 GoLoco inh	Tau fluor cs	Tau FP inhib	Tau fibril ThT
CCCCc1ccc(-n2nc3cc(C)c(NC(=O)Cc4ccccc4)cc3n2)cc1	·	·	40µM[quencher]	?	32µM
O=[N+]([O-])c1cccc(/C=N\N=C2c3ccccc3-c3ccccc32)c1O	–	–	?	–	5µM
Fc1ccc(NC(=S)NC2CCN(Cc3ccccc3)CC2)cc1	–	–	–	–	–
O=C1OC(O)C(C(Cl)Cl)=C1Cl (centres undefined)	·	–	·	·	·
CC(Oc1ccccc1F)C(=O)Nc1ccc(-c2nc3ccccc3s2)cc1 (centres undefined)	·	·	–	?	–
Cc1ccc(Cl)cc1NC(=O)c1ccc(NC(=O)N2CCSc3ncccc32)cc1	·	·	–	–	?
O=C(N/C=C/c1ccccc1)Nc1ccc(Cl)cc1	?	–	5µM[quencher]	?	?
Cc1cccc(-n2c(C)nc3cc(C(=O)NC4CCCCCC4)ccc32)c1	·	·	–	–	–
COc1cc2c3c(c1)/C(=C1/SC(NC(C)=O)=NC1=O)C(=O)N3C(C)(C)C=C2C	–	–	14.1µM[quencher]	?	15.8µM
COc1ccc(-c2[nH]n(-c3ccc([N+](=O)[O-])cc3)c(=O)c2C=NCc2ccc(F)cc2)cc1	–	–	–	–	?
COc1cc(/C=C2/S/C(=N/S(=O)(=O)Cc3ccccc3)NC2=O)c([N+](=O)[O-])cc1OC	–	25.1µM	–	–	?
CCCCNC(=O)Cn1c(=O)cc(C)c2c(C)nn(-c3cccc(Cl)c3C)c21	·	·	–	–	–
CC(C)CC(=O)Nc1nnc(S(=O)(=O)N2CCCCCC2)s1	·	·	–	–	2.82µM
COC(=O)CCCC1=CC2=C(c3ccccc3)C(=O)C(C)(OC(=O)C3CCCC3)C(=O)C2=CN1C1CCCC1 (centres undefined)	–	–[14.2 µM]	–[11.6 µM]	–[11.6 µM]	?
O=C(COC(=O)c1cn(-c2ccccc2)nc1-c1ccccc1)Nc1ncc(Cl)cc1Cl	?	–	?	–	–
Nc1c(-c2nc(-c3ccccc3)cs2)c2ccccn2c1C(=O)c1ccc2c(c1)OCO2	·	·	?	–	?
Cc1cc(/C=C(\C#N)C(=O)Nc2ccccc2)c(C)n1-c1ccc2c(c1)OCO2	25.1µM	–	–	–	?
COC(=O)/C(=C1/Oc2cc(C)oc(=O)c2S1)C(F)(F)F	–	–	–	?	8.9µM
NS(=O)(=O)c1ccc(NC(=O)COC(=O)c2cn(-c3ccccc3)nc2-c2ccccc2)cc1	?	–	?	11µM	–
Cc1ccccc1NC(=O)c1ccc(F)c(S(=O)(=O)N(C)Cc2ccccc2)c1	·	·	–	–	–
COc1cccc(CNS(=O)(=O)c2ccc3c(c2)C(C(C)C)C(=O)N3)c1 (centres undefined)	·	·	–	–	–
COc1ccccc1C1C([N+](=O)[O-])=CC([N+](=O)[O-])=CN1C (centres undefined)	–	–	–	–	?
COc1cc(/C=C/c2cc(OC(C)=O)c3ccccc3n2)c(OC(C)=O)c([N+](=O)[O-])c1	–	–	13µM[quencher]	?	3.2µM
COc1ccccc1CNc1nccn(-c2ccccc2)c1=O	·	·	–	–	–
COc1cccc(-n2cc(C(=O)Nc3cc(OC)c(OC)c(OC)c3)c3ccccc3c2=O)c1	·	·	–	–	–
SMILES	JMJD2E inh	RGS12 GoLoco inh	Tau fluor cs	Tau FP inhib	Tau fibril ThT
Cc1nn(-c2ccccc2)c(Cl)c1/C=N/Nc1ccc(Cl)c(C(=O)O)c1	–	–	–	–	?
COc1ccccc1CNC(=O)c1ccc2c(c1)sc1nc(-c3ccc(F)cc3)cn12	·	·	–	–	–
Cc1ccc(C(=O)NCC(c2ccco2)S(=O)(=O)c2ccc(Cl)cc2)cc1C (centres undefined)	·	·	–	–	–
Cc1ccc(N/C=C/C(=O)c2sc(-c3ccccc3)nc2C)cc1	–	–	–	–	2µM
CCCCC1=CC2=C(c3ccco3)C(=O)C(C)(OC(=O)c3ccc(OC)cc3)C(=O)C2=CN1CCc1c[nH]c2ccccc12 (centres undefined)	–[11.4 µM]	–[14.2 µM]	–[11.6 µM]	–[11.6 µM]	–[11.5 µM]
CCOc1ccc(NC(=O)N2CCN(S(=O)(=O)c3ccc4c(ccn4C)c3)CC2)cc1	·	·	?	–	–
O=C(Nc1cccc(S(=O)(=O)N2CCCCC2)c1)c1ccc2ncsc2c1	?	–	20µM[quencher]	?	·
CCOC1=C/C(=C/c2c(N)n3nc(-c4ccccc4)sc3nc2=O)C=CC1=O	?	–	?	–	8.91µM
CCc1ccc(S(=O)(=O)/N=C2/C=C(Sc3ncn[nH]3)C(=O)c3ccccc32)cc1	3.55µM	–	?	11.2µM	3.98µM
CC(=O)Nc1ccc(NC(=O)CC(C)n2ccc(C)n2)cc1 (centres undefined)	·	·	–	–	–
CCOC(=O)c1c(NC(=O)C2C3C=CC(CC3)C2C(=O)O)sc(C)c1CC (centres undefined)	–	–	–	–	–
COC(=O)CC1(c2cccc3ccccc23)C(=O)c2ccccc2C1=O	–	–	?	–	15.8µM
CCOC(=O)C1=C(CSc2nc3c(cc2C#N)CCC3)OC(N)=C(C#N)C1c1ccccc1 (centres undefined)	–	–	?	–	?
O/C(=C\c1ccc2ccccc2n1)c1ccc(O)cc1O	–	–	?	–	1.8µM
C=CCN1C(=O)/C(=c2\sc3nc(=O)c(Cc4ccccc4)nn3c2=O)c2ccccc21	–	–	–	?	17.8µM
CCOC(=O)c1cc(C)n(Cc2cccc(OC)c2OC)c1C	–	·	–	–	?
O=[N+]([O-])c1cc(Cl)c(O)c2ncccc12	?	–	–	–	13µM
CCCCn1c(NC(=O)c2ccco2)c(S(=O)(=O)c2ccc(C)cc2)c2nc3ccccc3nc21	?	–	?	?	16µM
CCOC(=O)COc1ccc(CC)cc1C(=O)c1ccn2nc(-c3ccc(Cl)cc3)cc2n1	·	·	–	–	–
Oc1cc2c(cc1O)[C@@H]1c3ccc(O)c(O)c3OC[C@]1(O)C2	14.1µM	–	?	?	14.1µM
O=c1cc(-c2ccccc2Cl)oc2ccc([N+](=O)[O-])c(O)c12	?	–	–	–	11µM
Cc1ccc(C(=O)c2no[n+]([O-])c2C(=O)c2ccc(C)cc2)cc1	–	–	–	?	14.1µM
Cc1cc(C)n(CCC(=O)N/N=C/c2ccc(O)cc2O)n1	14.1µM	–	–	–	–
CCc1c(-c2ccccc2)nc2ccccc2c1C(=O)NCc1ccc(C)cc1	·	·	–	–	–
CC1CCc2c(sc(Nc3nc4c(F)cccc4s3)c2C(N)=O)C1 (centres undefined)	?	–	15.8µM[quencher]	–	?
C=C(C)C(=O)NNc1ccccc1	14.1µM	–	–	–	–
CCOC(=O)c1c(C)sc(-c2c(-c3ccc(OC)c(F)c3)[nH]c3[nH]c(=O)[nH]c(=O)c23)c1O	·	·	3.55µM[quencher]	–	–
O=C(CC(c1cccs1)N1Cc2ccccc2C1=O)Nc1ccccc1 (centres undefined)	·	·	–	–	–
